The structures appear in SMILES notation. Results filed as inconclusive are left out. Unmarked numbers belong to inactive results. The source made the active and inactive calls. Calls follow the shape of the dose curve; as a rule, active = well fitted curve in the direction sought with a large enough effect; inconclusive = small, poorly fitted or top-dose-only effect, or another doubt; inactive = no such curve, though single readings can be large; an effect the other way counts as inactive or inconclusive.

Experiment [1] is described as follows: SW1088 Cancer Cell Toxicity qHTS against the NCATS CANVASS Library (AID 1347350). Also: nearly all actives have a fitted effect of over 75% in size. The method in brief: (§1)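 Step one: seed 1000 cells per well. Step two: incubate 4 h. Step three: add test compounds in 11 concentrations. Step four: culture 72 h, then add CellTiter-Glo and record luminescence after 15min.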
A general note: In qHTS, concentration-response curves come from the screen itself.

A short description of experiment [2]: A2780 Cisplatin Sensitive Ovarian Cancer Cell Toxicity qHTS against the NCATS CANVASS Library (AID 1347353). Also: nearly all actives have a fitted effect of over 60% in size. The method in brief: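 Luminescent ATP content (ATPLite, 10 min at room temperature) served as the read-out after cells had been exposed to compounds for 72 hours at 37 °C. Dosing followed an 11-point concentration series.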
A short description of experiment [3]: UWB1.289-WTBRCA1 Cancer Cell Toxicity qHTS against the NCATS CANVASS Library (AID 1347354). The method in brief: (§2)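 Luminescent ATP read-out (CellTiter-Glo, 15min at room temperature) measures survival after cells face an 11-point compound series for 72 hours at 37 degrees C/5% CO2.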
The nature of experiment [4]: HEK-293 Cancer Cell Toxicity qHTS against the NCATS CANVASS Library (AID 1347355). Also: series mostly up to about 46 µM; nearly all actives have a fitted effect of over 65% in size. An outline of the steps: as §2
Experiment [5] has as its system NAD(P)H diaphorase (Clostridium kluyveri). The experiment in a line: Diaphorse counterscreen qHTS: Assay Interference Panel against the NCATS CANVASS Library (AID 1347362). An outline of the steps: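 Clostridium kluyveri diaphorase in PBS + 0.01% Tween-20 preincubated 15 min with compounds. Resazurin and NADH then added for 5 min at room temperature in the dark; resorufin fluorescence read (ex 525, em 598).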
In general terms: Counterscreens check selectivity or assay interference.

The nature of experiment [6]: KB-8-5-11 Cancer Cell Toxicity qHTS against the NCATS CANVASS Library (AID 1347364). Also: nearly all actives have a fitted effect of over 75% in size. An outline of the steps: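 Plate 500 KB-8-5-11 cells per well in DMEM + 10% FBS, add compounds by pin transfer, incubate 72 hr at 37C. Add CellTiter-Glo, wait 10 minutes at room temperature, read luminescence.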
Experiment [7] can be described thus: SDT Cancer Cell Toxicity qHTS against the NCATS CANVASS Library (AID 1347365).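 Also: SDT canine glioma cells 500 per well in 1536 well plates; series mostly up to about 46 µM; nearly all actives have a fitted effect of over 60% in size.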 The method in brief:
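qHTS, SDT dog glioma line, 500 cells/well; cpds 11 pts; 72 hr, 37C, 5% CO2; CellTiterGlo ATP luminescence.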

Experiment [8] is described as follows: KB-3-1 Cancer Cell Toxicity qHTS against the NCATS CANVASS Library (AID 1347366). Also: nearly all actives have a fitted effect of over 75% in size. An outline of the steps: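 KB-3-1 cells (500 cells/well) in DMEM + 10% FBS were treated with compounds for 72 hr at 37C, 5% CO2. Viability was read as CellTiter-Glo luminescence after 10 minutes at room temperature.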
A short description of experiment [9]: qHTS for Hypoxia signaling pathway (HIF-1) antagonists against the NCATS CANVASS Library (AID 1347374).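 Also: HRE-bla ME-180 cells stimulated with cobalt chloride to stabilize HIF-1alpha; series mostly up to about 38 µM; nearly all actives have a fitted effect of over 60% in size.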 An outline of the steps: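 HRE-bla ME-180 cells in medium with 0.5% dialyzed FBS received compounds (11-point series) plus CoCl2 (60 uM addition stock) for 17 hrs at 37C. Beta-lactamase activity read with CCF4 (405 nm ex, 460/530 nm em); CellTiter-Glo viability measured in same wells.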

Experiment [10] can be described thus: qHTS for Hypoxia signaling pathway (HIF-1) agonists against the NCATS CANVASS Library (AID 1347375). An outline of the steps: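 ME-180 HRE-bla reporter cells; 2,000/well, 0.5% dialyzed FBS; cpd added after 5 h, 17 h 37C/5% CO2; CCF4-AM 2 h RT; FRET 460/530 nm; CellTiter-Glo viability same wells, 30 min.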
Experiment [11] is described as follows: DH5-alpha competent E. coli microbial cell viability qHTS against the NCATS CANVASS Library (AID 1347377). Conditions: outcome: dose series up to 46.1 µM unless noted. An outline of the steps: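 qHTS, 11-pt; E. coli DH5-alpha, 0.2 OD; o/n 37C/5% CO2; BacTiter-Glo, 20 min RT; luminescence.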
The nature of experiment [12]: qHTS for H2AX Agonists against the NCATS CANVASS Library (AID 1347378). The method in brief:
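CHO-K1 cells were plated overnight at 37C, then exposed to compounds (concentration series, 0.76% DMSO final) for 3 hr at 37C. Lysates received Eu-cryptate anti-pH2AX (S139) and d2 anti-H2AX antibodies; after 24 hr at room temperature, TR-FRET 665/620 nm ratio was read.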

Experiment [13] in a line: qHTS for Activators of p53 Stress Response Pathway screened against the NCATS CANVASS Library (AID 1347388). An outline of the steps:
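p53RE-bla HCT-116 cells (4000/well) were pre-incubated for 5 h, then treated with compound (11 points) for 16 h at 37C. After 2 h with CCF4, the 460/530 nm ratio gave reporter activation; CellTiter-Glo measured viability.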

Experiment [14] in a line: qHTS for activators of dead-cell proteases activity screened against the NCATS CANVASS Library (AID 1347392).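 Also: luminescence from protease leaking out of membrane-damaged cells cleaving impermeant substrate; rising signal means more cytotoxicity.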 An outline of the steps:
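HepG2 cells, 2000/well, attached 18 h at 37C, then exposed to compounds (11-point qHTS) for 5 h. Dead-cell protease release read as luminescence from cell-impermeant AAF-aminoluciferin substrate after 15 min at room temperature.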

A short description of experiment [15]: qHTS for inhibitors of Wild type Zika virus screened against the NCATS CANVASS Library (AID 1347396).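 Also: ATP luminescence of surviving cells so rescue from viral cell killing; series mostly up to about 46 µM.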 An outline of the steps: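 Vero 766 cells, 1000/well, o/n attach; cpds pin-transferred (11-pt qHTS); WT Zika added; 72 h, 37C, 5% CO2; CellTiter Glo lumi. Uninfected + vehicle = 100% inhibition.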
A short description of experiment [16]: Viability qHTS for inhibitors of the SERCaMP assay screened against the NCATS CANVASS Library (AID 1347400). Also: series mostly up to about 92 µM; nearly all actives have a fitted effect of over 70% in size. The method in brief:
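SH-SY5Y SERCaMP MJH297 cells, 1000/well; 4 h settle, 37C/5% CO2; pin-transferred cpds; 48 h; CellTiter-Glo lum. Pos ctrl bortezomib 0.0001 - 4.6 uM.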

Experiment [17] in a line: Redox Reaction Profiling qHTS: Assay Interference Panel against the NCATS CANVASS Library (AID 1347401). An outline of the steps: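 Compounds in 11-point series incubated with 5 uM resazurin and 200 uM DTT in 50 mM HEPES pH 7.3, 50 mM NaCl. Resorufin fluorescence (Ex 525/Em 598) read before and after 15 min in the dark.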
The nature of experiment [18]: UWB1.289 Cancer Cell Toxicity qHTS against the NCATS CANVASS Library (AID 1347347). Also: nearly all actives have a fitted effect of over 60% in size. Also: potency is read from the fitted curve at half-maximal effect. An outline of the steps: as §1
A short description of experiment [19]: Secretion counterscreen for inhibitors of the SERCaMP assay screened against the NCATS CANVASS Library (AID 1347390).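 Also: light from luciferase secreted into medium read as a measure of general secretion; series mostly up to about 77 µM.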 An outline of the steps:
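SH-SY5Y cells expressing constitutively secreted GLuc, 1000 cells/well, attached 4 h at 37C, then exposed to compounds (0.001 - 77 uM, 11-pnt series) for 20 h. Coelenterazine added; luminescence read to flag secretory-pathway interferers.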

Experiment [20] in a line: qHTS for inhibitors of ER calcium dysfunction: SERCaMP assay screened against the NCATS CANVASS Library (AID 1347393).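 Also: series mostly up to about 77 µM; lower secreted reporter signal means inhibitor of ER calcium depletion; nearly all actives have a fitted effect of over 40% in size.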 The method in brief:
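SH-SY5Y GLuc-SERCaMP, 1000 cells/well, 4 h attach; cpd 16 h, 37C/5% CO2; thapsigargin (added as 6x 600 nM) 4 h; coelenterazine; luminescence. Reduced reporter release = ER Ca stabilization.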

`CC12C[C@]3(O)O[C@@H](O1)[C@]1(COC(=O)c4ccccc4)[C@@H]3CC21OC1OC(CO)C(O)C(O)C1O` (stereo not given in full): the Potency result in experiment [1], in experiment [2], in [3], in experiment [4], in experiment [5] and in experiment [6] was “inactive” in each case. In addition, the Potency result in [7], in experiment [8], in experiment [9], in experiment [10], in [12] and in [13] was “inactive” throughout. Also, the Potency entry in [14], in [15], in experiment [16] and in experiment [17] was “inactive” in each case. Moreover, in experiment [11], the molecule was called inactive.
As for `CCCCCC[C@H](CCCCC[C@@H](O)C(N)=O)OC(=O)[C@@H]1CC=CN1C(=O)c1ccccc1O`, the Potency in experiment [18] is 6.66 µM (active). In addition, the Potency result in experiment [4], in [6], in experiment [8], in [9], in [10] and in [12] was “inactive” in each case. Besides, the Potency result in experiment [13], in experiment [19], in [14], in experiment [20], in [15] and in experiment [16] was “inactive” throughout. The Potency result in experiment [17] was “inactive”.
Turning to `C[C@@]12C[C@@H](C[C@H]3C(=O)O[C@@H](c4ccoc4)[C@H](OC(=O)c4ccccc4)[C@@H]31)OC2=O`, the Potency entry in experiment [18], in experiment [1], in experiment [2], in experiment [3], in experiment [4] and in [5] was “inactive” throughout. Moreover, the Potency entry in [6], in experiment [7], in experiment [8], in experiment [9], in [10] and in [12] was “inactive” in each case. Further, the Potency entry in experiment [13], in [19], in [14], in [20], in experiment [15] and in experiment [16] was “inactive” in each case. Also, the Potency result in experiment [17] is “inactive”. Further, the result in experiment [11] was inactive.
On to `CC1(C)CCC[C@]2(C)[C@@H]1CC[C@@]13C[C@@H](CC[C@H]12)C(C)(O)C3` (stereo not given in full), for which the Potency result in experiment [18], in [1], in experiment [2], in experiment [3], in experiment [4] and in [5] was “inactive” each time. The Potency entry in [6], in experiment [7], in experiment [8], in [9], in [10] and in experiment [12] was “inactive” each time. Moreover, the Potency result in experiment [13], in experiment [19], in experiment [14], in [20], in [15] and in experiment [16] was “inactive” throughout. In addition, in [17], the Potency entry is “inactive”. In experiment [11], the outcome was inactive.
As to `C[C@]12CC[C@]3(C1)[C@H](CC2=O)CC(OC(=O)c1ccccc1)[C@H]1[C@@](CO)(C(=O)O)CCC[C@@]13C` (stereo not given in full), the Potency result in experiment [18], in [1], in experiment [2], in experiment [3], in [4] and in experiment [5] was “inactive” throughout. The Potency entry in [6], in [7], in experiment [8], in [9], in [10] and in experiment [12] was “inactive” throughout. For the same molecule, the Potency entry in experiment [13], in experiment [14], in [20], in experiment [15], in experiment [16] and in [17] was “inactive” each time. Besides, the outcome in experiment [11] was inactive.
`CC(=O)O[C@H]1CC[C@@]2(C)C(CC[C@]3(C)C2CC=C2C4CC(C)(C)CC[C@]4(C)CC[C@]23C)C1(C)C` (stereo not given in full): the Potency result in experiment [18], in [1], in experiment [2], in experiment [3], in experiment [4] and in experiment [5] was “inactive” each time. Further, the Potency result in [6], in experiment [7], in [8], in experiment [9], in experiment [10] and in experiment [12] was “inactive” throughout. The Potency result in experiment [13], in experiment [19], in [14], in experiment [20], in experiment [15] and in [16] was “inactive” each time. In addition, in [17], the Potency result was “inactive”. Also, the outcome in experiment [11] was inactive.
